Here are results for seven compounds from PubChem BioAssay (NCATS).

A number with no mark means an inactive call. Inconclusive results are not listed. Activity calls are given as the source filed them. Unless noted, calls follow the shape of the dose curve; as a rule, active = well fitted curve in the direction sought with a large enough effect; inconclusive = small, poorly fitted or top-dose-only effect, or another doubt; inactive = no such curve, though single readings can be large; an effect the other way counts as inactive or inconclusive.

In test [1] the target is Lysosomal acid glucosylceramidase (Homo sapiens) (UniProt P04062). Briefly: Glucocerebrosidase-p2 (AID 348; in the data active = potency below about 10 µM; also: potency is read from the fitted curve at half-maximal effect). As to conditions: purified GBA, blue fluorogenic substrate, 40 min. The method, boiled down: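 Normal human glucocerebrosidase (0.2 nM) with blue fluorogenic substrate (80 uM final) in citrate/phosphate pH 5.9 with 10mM sodium taurocholate, 0.01% tween-20; 40 min RT, NaOH/glycine stop; fluorescence Ex 365/Em 440; AC50 from a titration from 0.6 nM upwards.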
Lysosomal acid glucosylceramidase (Homo sapiens), sequence (P04062 whole entry, looked up): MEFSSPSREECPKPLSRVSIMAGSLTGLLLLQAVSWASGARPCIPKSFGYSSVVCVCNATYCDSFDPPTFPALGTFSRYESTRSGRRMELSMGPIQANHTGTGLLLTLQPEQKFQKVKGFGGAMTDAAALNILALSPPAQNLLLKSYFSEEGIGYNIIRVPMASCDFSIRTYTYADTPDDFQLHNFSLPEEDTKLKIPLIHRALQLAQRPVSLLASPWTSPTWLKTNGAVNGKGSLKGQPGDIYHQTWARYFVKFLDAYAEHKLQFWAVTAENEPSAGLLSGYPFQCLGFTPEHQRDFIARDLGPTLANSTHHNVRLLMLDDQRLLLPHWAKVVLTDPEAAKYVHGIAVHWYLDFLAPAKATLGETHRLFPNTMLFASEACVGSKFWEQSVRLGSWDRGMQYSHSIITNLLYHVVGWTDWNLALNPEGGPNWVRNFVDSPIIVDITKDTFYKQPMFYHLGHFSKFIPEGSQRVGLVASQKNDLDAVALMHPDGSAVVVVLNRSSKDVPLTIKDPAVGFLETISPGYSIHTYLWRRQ

The target in test [2] is Cytochrome P450 1A2 (Homo sapiens) (UniProt P05177). In words: p450-cyp1a2 (AID 410; calls by dose curve; also: potency is read from the fitted curve at half-maximal effect). The note with it: recombinant CYP1A2, luciferin-ME demethylation, luminescence; series mostly up to 57 µM. The method, boiled down: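 Luminescent demethylation readout: Luciferin-ME (100uM, equal to Km) turned over by 20nM CYP1A2 for 60 min at room temperature after NADPH regeneration addition, following 10 min compound preincubation. Normalization used 57 uM furafylline as full inhibition.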
Cytochrome P450 1A2 (Homo sapiens), sequence (P05177 whole entry, looked up): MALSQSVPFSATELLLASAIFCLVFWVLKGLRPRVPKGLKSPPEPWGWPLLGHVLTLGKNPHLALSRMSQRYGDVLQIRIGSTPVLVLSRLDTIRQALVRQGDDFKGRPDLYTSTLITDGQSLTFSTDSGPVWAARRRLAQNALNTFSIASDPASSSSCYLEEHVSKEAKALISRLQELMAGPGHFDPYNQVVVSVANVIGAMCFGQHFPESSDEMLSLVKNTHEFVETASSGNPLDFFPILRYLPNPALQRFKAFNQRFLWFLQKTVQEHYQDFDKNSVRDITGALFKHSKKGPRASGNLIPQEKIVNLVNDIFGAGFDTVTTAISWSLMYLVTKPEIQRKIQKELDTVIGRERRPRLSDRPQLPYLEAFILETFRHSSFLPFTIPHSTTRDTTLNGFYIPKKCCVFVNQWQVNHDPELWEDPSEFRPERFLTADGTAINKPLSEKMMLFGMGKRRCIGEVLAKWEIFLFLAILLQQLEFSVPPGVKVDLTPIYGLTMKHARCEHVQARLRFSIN

Test [3] can be described thus: Stat Signaling Pathway (AID 446; active = well fitted curve in either direction with a large enough effect, not every such curve was filed as active;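 also: ME-180 cervical cancer cells given 40 pM IL-6 alongside compound; SIE-controlled beta-lactamase reporter measured as 460/530 nm FRET emission ratio; % is scaled to controls: 0 for no effect and ±100 for the full control effect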). As to conditions: ME-180 SIE beta-lactamase reporter, IL-6 stimulated, 5 h; at 7.69 µM (top of the series) unless noted. Put shortly: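 Emission at 460 and 530 nm (excitation 405 nm) reports SIE-controlled beta-lactamase in ME-180 cells. Cells received compound with 40 pM IL-6 for 5 hrs at 37 C; data scaled between 300 pM IL-6 and 125 nM JAK-inhibitor controls.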

For test [4], the target named is Glucocorticoid receptor (Homo sapiens) (UniProt P04150). Briefly: GR-EFC Redistribution (AID 451; calls by dose curve; also: potency is read from the fitted curve at half-maximal effect). The note with it: CHO-K1 GR-EFC translocation, beta-gal luminescence, 2 h. The method, boiled down:
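CHO-K1 cells stably expressing nuclear-localized β-gal enzyme acceptor and GR fused C-terminally to the enzyme donor fragment; ligand-driven nuclear translocation restores β-gal by complementation. Compounds titrated up to 46 uM final, 2 h at 37 °C; luminescence read.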

Test [5] deals with Mitogen-activated protein kinase 10 (Mus musculus) (UniProt Q61831). Briefly: JNK3 AlphaScreen Assay (AID 530; active = well fitted curve in either direction with a large enough effect, not every such curve was filed as active;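 also: kinase came from lysate of stimulated human HepG2 cells; % is scaled to controls: 0 for no effect and ±100 for the full control effect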). The note with it: JNK3 lysate, c-Jun phosphorylation; series mostly up to 57.1 µM. Put shortly: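 Phosphorylation of biotinylated GST-cJun(1-79) at Ser73 is measured by AlphaScreen proximity luminescence. Enzyme is JNK3 in HepG2 lysates activated with interleukin-1beta and tumor necrosis factor alpha; ATP is 10 uM final.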
A general note: Alpha assays give light when donor and acceptor beads are brought close together.

The target of test [6] is Cytochrome P450 3A4 (Homo sapiens) (UniProt P08684). In words: qHTS Assay for Inhibitors and Substrates of Cytochrome P450 3A4 (AID 884). Also: potency is read from the fitted curve at half-maximal effect; nearly all actives have a fitted effect of over 50% in size. As to conditions: recombinant CYP3A4, Luciferin-PPXE luminescence; series mostly up to 57.1 µM. The method, boiled down:
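Luminescent readout of luciferin produced by CYP3A4 (20 nM) dealkylation of Luciferin-PPXE, 25 uM (its KM). NADPH-driven reaction ran 60 min at RT after 10 min compound preincubation; data scaled to 57 uM ketoconazole as 100% inhibition.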
Background: Quantitative high-throughput screening tests each substance at several concentrations.

For test [7] the target is unchanged. Briefly: qHTS Assay for Activators of Cytochrome P450 3A4 (AID 885). Also: nearly all actives have a fitted effect of over 65% in size. As to conditions: recombinant CYP3A4, Luciferin-PPXE luminescence, 60 min; series mostly up to 57.1 µM. Put shortly: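 Activators are scored by enhanced luminescence from CYP3A4 conversion of luciferin-PPXE (25uM, equal to KM) to luciferin, after 60 min at RT with an NADPH-regenerating system.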

The target of test [8] is Dual specificity protein kinase CLK4 (Homo sapiens) (UniProt Q9HAZ1). In words: qHTS Assay for Inhibitors of CDC-like Kinase 4 (Kinase-Glo Assay) (AID 1770). Also: nearly all actives have a fitted effect of over 65% in size. Also: potency is read from the fitted curve at half-maximal effect. The note with it: recombinant Clk4, Kinase-Glo ATP depletion luminescence; series mostly up to 66.7 µM. The method, boiled down:
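Recombinant human Clk4 (25 nM) phosphorylated RS repeat peptide (100 uM) with 1 uM ATP in Tris pH 7.5/MgCl2/EGTA/DTT/Triton buffer for 4.5 h at room temperature. Residual ATP was quantified by Kinase-Glo luciferase luminescence.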

Test [9] has the same target. In words: qHTS Assay for Inhibitors of CDC-like Kinase 4 (ADP-Glo Assay) (AID 1771). Also: nearly all actives have a fitted effect of over 70% in size. Also: potency is read from the fitted curve at half-maximal effect. The note with it: recombinant CLK4, ADP-Glo luminescence; series mostly up to 80 µM. The method, boiled down: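 ADP production was read by ADP-Glo luminescence after residual ATP depletion, following 1 h room-temperature reaction of 25 nM Clk4, 1 uM ATP and 100 uM RS peptide with MgCl2, EGTA, DTT and Triton X-100.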

The target is the same in test [10]. In words: qHTS Assay for Inhibitors of CDC-like Kinase 4 (ADP-FP Assay) (AID 1795). Also: nearly all actives have a fitted effect of over 60% in size. Also: potency is read from the fitted curve at half-maximal effect. The note with it: Transcreener ADP fluorescence polarization; series mostly up to 50 µM. The method, boiled down: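 Recombinant human Clk4 (6.25 nM) phosphorylated RS repeat peptide (100 uM) with 1 uM ATP in Tris pH 7.5/MgCl2/EGTA/DTT/Triton buffer for one hour. ADP was quantified by Transcreener competitive fluorescence polarization against an ADP calibration curve.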

Test [11] deals with Ubiquitin carboxyl-terminal hydrolase 1 (Homo sapiens) (UniProt O94782). Briefly: Inhibitors of USP1/UAF1: Pilot qHTS (AID 504865). Also: nearly all actives have a fitted effect of over 35% in size. Also: potency is read from the fitted curve at half-maximal effect. The note with it: purified USP1/UAF1, Ub-rhodamine cleavage fluorescence; series mostly up to 54.9 µM. The method, boiled down: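 USP1/UAF1 complex (1nM) preincubated with compound 15 min at room temperature, then Ub-Rho substrate (150nM final) added. Fluorescence read kinetically at 480/540 nm, 6 reads every 60 seconds. Buffer: 50mM HEPES pH 7.8, 0.5mM EDTA, 0.1 mg/ml BSA, 1mM TCEP, 0.01% Tween-20.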
Ubiquitin carboxyl-terminal hydrolase 1 (Homo sapiens), sequence (O94782 whole entry, looked up): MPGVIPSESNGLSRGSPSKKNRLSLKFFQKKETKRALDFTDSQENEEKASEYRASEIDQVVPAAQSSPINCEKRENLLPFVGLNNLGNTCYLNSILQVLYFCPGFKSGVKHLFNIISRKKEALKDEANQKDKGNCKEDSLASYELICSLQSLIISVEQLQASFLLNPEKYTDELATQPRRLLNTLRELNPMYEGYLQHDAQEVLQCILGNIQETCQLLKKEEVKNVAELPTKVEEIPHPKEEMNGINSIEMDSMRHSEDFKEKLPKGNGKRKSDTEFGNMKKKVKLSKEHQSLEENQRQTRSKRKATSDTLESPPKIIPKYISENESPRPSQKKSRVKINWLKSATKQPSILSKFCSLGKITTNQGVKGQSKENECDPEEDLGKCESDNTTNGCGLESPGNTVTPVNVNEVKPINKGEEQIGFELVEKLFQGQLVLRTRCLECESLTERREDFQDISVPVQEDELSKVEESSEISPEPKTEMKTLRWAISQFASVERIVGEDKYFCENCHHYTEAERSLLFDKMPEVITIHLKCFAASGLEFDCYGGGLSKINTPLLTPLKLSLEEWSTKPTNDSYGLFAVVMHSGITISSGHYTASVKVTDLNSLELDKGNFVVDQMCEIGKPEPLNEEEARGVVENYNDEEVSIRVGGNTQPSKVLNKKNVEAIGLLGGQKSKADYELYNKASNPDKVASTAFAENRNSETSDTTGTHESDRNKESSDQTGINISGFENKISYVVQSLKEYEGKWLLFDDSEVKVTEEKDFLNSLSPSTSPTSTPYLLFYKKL

A short description of test [12]: Primary qHTS for small molecule stabilizers of the endoplasmic reticulum resident proteome: Secreted ER Calcium Modulated Protein (SERCaMP) assay (AID 1508630). Also: % is scaled to controls: 0 for no effect and ±100 for the full control effect. As to conditions: SH-SY5Y GLuc-SERCaMP (Gaussia luciferase released on ER calcium loss) secretion, thapsigargin, luminescence; series mostly up to 38.4 µM. Put shortly:
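The SH-SY5Y reporter protocol was run at 3 concentrations up to 38.3 uM (primary) or 11 concentrations (follow-up): 16 h compound, 100 nM thapsigargin for 4 h, then extracellular luciferase luminescence.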

The nature of test [13]: NFAT Signaling Pathway (AID 444; active = well fitted curve in either direction with a large enough effect, not every such curve was filed as active;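 also: carbachol stimulus at about its EC50 of 1 µM final; % is scaled to controls: 0 for no effect and ±100 for the full control effect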). The note with it: Jurkat NFAT-bla M1, carbachol, beta-lactamase ratio, 5 h; at 7.69 µM (top of the series) unless noted. The method, boiled down: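 Jurkat cells carrying an NFAT-driven β-lactamase reporter and co-transfected muscarinic M1 receptor were treated with compound plus carbachol (1 uM final, an EC50 level) for 5 h at 37 °C. CCF4 loading followed for 1 h at RT; 460/530 nm ratio gave %activity.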

Test [14] concerns the target Glucocorticoid receptor (Homo sapiens) (UniProt P04150). In words: GR-GFP Redistribution (AID 450;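 active = compounds whose dose series gives a full or clear partial fitted curve of increased nuclear translocation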; also: potency is read from the fitted curve at half-maximal effect). The note with it: U2OS GR-GFP nuclear translocation, laser cytometry, 2 h.
The target of test [15] is 3',5'-cyclic-AMP phosphodiesterase 4B (Homo sapiens) (UniProt Q07343). In words: qHTS Assay for Inhibitors of PDE-IV (AID 607; active = well fitted activation curve with a large enough effect in the main read-out, with a control signal flat, not every such curve was filed as active; also: % of control where 0% means no effect). As to conditions: HEK293 ACTOne CNG channel cells, membrane potential fluorescence; series mostly up to 22.9 µM. The method, boiled down:
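The readout is membrane depolarisation from a cAMP-sensing CNG channel, detected with a potential dye at ex 535/em 590. Cells were HEK293-derived (endogenous PDE-IV) at 1000 cells/well, titrated up to 22.9 uM final.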

Test [16] is described as follows: AP1 Signaling Pathway (AID 357; active = well fitted curve in either direction with a large enough effect, not every such curve was filed as active). As to conditions: ME-180 (cervical carcinoma) AP-1-bla reporter, EGF-induced, beta-lactamase ratio, 5 h; at 7.69 µM (top of the series) unless noted. Put shortly:
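AP-1-bla ME-180 cells, Opti-MEM + 0.5% dialyzed FBS, plated overnight 37 °C. Cpd titration + EC50 EGF, 5 h 37 °C. CCF4 2.5 h RT; ex 405, em 460/530 ratio → %activity, AC50.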

For test [17], the target named is Cytochrome P450 2C9 (Homo sapiens) (UniProt P11712). In words: qHTS Assay for Inhibitors and Substrates of Cytochrome P450 2C9 (AID 883). Also: potency is read from the fitted curve at half-maximal effect; nearly all actives have a fitted effect of over 60% in size. The note with it: recombinant CYP2C9, luciferin-H luminescence, 60 min; series mostly up to 57.1 µM. The method, boiled down: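 Human CYP2C9 (10nM) hydroxylated Luciferin-H (100uM, at its KM) to luciferin in 25mM KPO4. Compound was preincubated 10 min at 37C, then NADPH regeneration started a 60 min reaction at 37C. Luminescence was read after detection reagent, normalized to 57uM sulphaphenazole.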

The target in test [18] is Cytochrome P450 2D6 (Homo sapiens) (UniProt P10635). In words: qHTS Assay for Inhibitors and Substrates of Cytochrome P450 2D6 (AID 891). Also: potency is read from the fitted curve at half-maximal effect; nearly all actives have a fitted effect of over 60% in size. As to conditions: recombinant CYP2D6, luciferin-ME EGE luminescence; series mostly up to 57.1 µM. Put shortly: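 Luminescent read-out of luciferin formed by 5 nM human CYP2D6 demethylating 30 uM Luciferin-ME EGE (Km level) over 60 min at room temperature after NADPH regeneration addition. Data normalized to full inhibition by 1.43 uM quinidine.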

The target in test [19] is Cytochrome P450 2C19 (Homo sapiens) (UniProt P33261). In words: qHTS Assay for Inhibitors and Substrates of Cytochrome P450 2C19 (AID 899). Also: potency is read from the fitted curve at half-maximal effect; nearly all actives have a fitted effect of over 60% in size. The note with it: recombinant CYP2C19, luciferin-H EGE luminescence; series mostly up to 57.1 µM. Put shortly:
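Human CYP2C19 (5nM) with Luciferin-H EGE at 10uM (its KM) in 50mM KPO4 was preincubated with compound for 10 min at 37C. NADPH regeneration started a 60 min 37C reaction. Luciferin was read by luminescence, normalized to 57uM ketoconazole.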

3',5'-cyclic-AMP phosphodiesterase 4B (Homo sapiens), sequence (Q07343 whole entry, looked up): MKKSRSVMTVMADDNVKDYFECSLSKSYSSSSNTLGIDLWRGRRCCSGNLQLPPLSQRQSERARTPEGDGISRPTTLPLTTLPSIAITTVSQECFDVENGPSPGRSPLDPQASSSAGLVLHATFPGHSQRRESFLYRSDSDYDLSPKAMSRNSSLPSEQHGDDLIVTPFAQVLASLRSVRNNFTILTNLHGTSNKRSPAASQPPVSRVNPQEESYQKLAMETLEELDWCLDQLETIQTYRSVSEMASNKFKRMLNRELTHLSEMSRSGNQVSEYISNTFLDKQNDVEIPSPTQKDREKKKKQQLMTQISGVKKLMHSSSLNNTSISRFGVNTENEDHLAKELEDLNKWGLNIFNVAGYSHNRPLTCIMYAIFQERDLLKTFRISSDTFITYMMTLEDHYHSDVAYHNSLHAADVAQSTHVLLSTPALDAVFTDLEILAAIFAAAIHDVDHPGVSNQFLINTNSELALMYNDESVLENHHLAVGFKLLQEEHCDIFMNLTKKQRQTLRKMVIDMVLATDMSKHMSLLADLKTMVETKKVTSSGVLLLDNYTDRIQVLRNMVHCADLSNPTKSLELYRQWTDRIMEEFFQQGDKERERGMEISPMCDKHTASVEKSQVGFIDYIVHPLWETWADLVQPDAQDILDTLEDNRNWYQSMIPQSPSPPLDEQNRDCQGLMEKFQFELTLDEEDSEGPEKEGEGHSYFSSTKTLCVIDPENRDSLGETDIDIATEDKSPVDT
Dual specificity protein kinase CLK4 (Homo sapiens), sequence (Q9HAZ1 whole entry, looked up): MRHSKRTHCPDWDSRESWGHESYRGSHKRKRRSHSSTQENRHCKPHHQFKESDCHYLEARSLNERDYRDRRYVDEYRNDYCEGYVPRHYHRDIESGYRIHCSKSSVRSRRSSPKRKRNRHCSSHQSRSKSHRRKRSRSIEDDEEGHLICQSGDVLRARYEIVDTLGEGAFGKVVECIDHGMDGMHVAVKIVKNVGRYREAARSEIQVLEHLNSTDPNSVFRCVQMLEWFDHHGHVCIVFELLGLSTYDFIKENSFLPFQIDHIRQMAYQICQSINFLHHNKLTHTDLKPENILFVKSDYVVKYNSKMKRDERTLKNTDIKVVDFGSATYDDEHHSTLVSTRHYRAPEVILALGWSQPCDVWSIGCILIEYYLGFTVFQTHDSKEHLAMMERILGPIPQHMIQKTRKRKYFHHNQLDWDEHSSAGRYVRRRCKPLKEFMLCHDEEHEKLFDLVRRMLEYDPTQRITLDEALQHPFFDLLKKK
Cytochrome P450 3A4 (Homo sapiens), sequence (P08684 whole entry, looked up): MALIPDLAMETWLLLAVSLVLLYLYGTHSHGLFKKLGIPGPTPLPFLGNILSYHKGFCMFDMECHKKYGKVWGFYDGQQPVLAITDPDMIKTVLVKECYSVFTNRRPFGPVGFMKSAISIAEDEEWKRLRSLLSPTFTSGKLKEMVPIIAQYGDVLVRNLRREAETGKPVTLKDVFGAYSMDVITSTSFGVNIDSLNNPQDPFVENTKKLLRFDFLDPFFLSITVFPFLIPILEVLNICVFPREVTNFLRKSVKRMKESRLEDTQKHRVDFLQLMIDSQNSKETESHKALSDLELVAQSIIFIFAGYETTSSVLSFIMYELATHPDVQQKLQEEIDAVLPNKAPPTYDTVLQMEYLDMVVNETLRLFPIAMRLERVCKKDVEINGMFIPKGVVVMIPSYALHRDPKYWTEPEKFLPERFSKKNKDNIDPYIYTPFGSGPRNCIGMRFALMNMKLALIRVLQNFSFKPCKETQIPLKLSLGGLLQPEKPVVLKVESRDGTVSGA
Glucocorticoid receptor (Homo sapiens), sequence (P04150 whole entry, looked up, the tested form may be a part): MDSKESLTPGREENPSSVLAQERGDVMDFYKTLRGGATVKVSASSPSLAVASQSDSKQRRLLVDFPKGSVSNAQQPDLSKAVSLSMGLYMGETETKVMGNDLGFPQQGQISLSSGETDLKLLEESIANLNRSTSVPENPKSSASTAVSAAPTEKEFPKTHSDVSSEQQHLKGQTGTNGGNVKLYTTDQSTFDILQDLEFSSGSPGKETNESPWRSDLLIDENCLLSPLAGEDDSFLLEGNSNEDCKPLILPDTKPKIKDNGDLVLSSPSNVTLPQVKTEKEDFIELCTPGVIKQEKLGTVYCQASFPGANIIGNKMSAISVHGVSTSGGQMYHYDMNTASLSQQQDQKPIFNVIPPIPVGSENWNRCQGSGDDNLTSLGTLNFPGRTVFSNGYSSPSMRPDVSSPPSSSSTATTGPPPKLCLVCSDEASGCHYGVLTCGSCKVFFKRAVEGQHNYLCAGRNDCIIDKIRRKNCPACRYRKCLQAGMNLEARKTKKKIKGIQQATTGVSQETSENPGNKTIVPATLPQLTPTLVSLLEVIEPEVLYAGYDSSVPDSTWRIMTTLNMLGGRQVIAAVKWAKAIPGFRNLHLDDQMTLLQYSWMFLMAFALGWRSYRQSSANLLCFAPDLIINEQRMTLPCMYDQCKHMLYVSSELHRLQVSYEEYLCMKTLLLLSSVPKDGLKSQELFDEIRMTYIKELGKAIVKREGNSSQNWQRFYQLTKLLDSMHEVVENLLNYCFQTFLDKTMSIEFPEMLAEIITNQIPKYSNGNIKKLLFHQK
Cytochrome P450 2C19 (Homo sapiens), sequence (P33261 whole entry, looked up): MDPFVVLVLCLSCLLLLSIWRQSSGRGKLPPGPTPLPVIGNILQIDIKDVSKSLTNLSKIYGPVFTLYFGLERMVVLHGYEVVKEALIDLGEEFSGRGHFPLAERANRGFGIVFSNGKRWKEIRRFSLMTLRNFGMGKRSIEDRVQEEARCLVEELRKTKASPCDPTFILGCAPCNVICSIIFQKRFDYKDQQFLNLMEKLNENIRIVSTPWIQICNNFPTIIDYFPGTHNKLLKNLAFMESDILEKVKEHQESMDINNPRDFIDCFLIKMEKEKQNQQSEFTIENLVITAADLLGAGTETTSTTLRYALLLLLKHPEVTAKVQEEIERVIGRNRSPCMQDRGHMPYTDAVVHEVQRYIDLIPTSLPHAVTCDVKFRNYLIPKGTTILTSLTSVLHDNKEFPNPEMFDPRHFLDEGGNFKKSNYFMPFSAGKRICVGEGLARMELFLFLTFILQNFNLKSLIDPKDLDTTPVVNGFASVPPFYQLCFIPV

In the case of `CS(=O)(=O)Nc1cccc(-c2ccc3ncnc(NCc4cccs4)c3c2)c1`, the Potency was more than 11.4 µM in [1]; 79.4 nM (active) in [2]; more than 46 µM in test [4]; 3.16 µM (active) in [6]; 7.94 µM (active) in [8]; 7.94 µM (active) in [9]. Besides, the Potency in test [10] was 5.01 µM (active). Moreover, the activity, negative = inhibition in test [3] is -2.34%. The Potency entry in [5], in test [7] and in test [11] was “inactive” in each case. Besides, the result in test [12] was inactive.

With `O=c1c(-c2ccc(Cl)cc2)nc2cnc(N3CCNCC3)nc2n1-c1ccccc1`, the Potency is more than 11.4 µM in test [1], more than 9.22 µM in [14] and more than 46 µM in test [4]. Moreover, the activity change, negative = inhibition in test [13] is 153% [activator] (active). Moreover, the Potency result in [15], in [7], in test [8], in [9], in test [10] and in test [11] was “inactive” in each case. Also, the outcome in test [12] was inactive.

As to `CS(=O)(=O)Nc1cccc(-c2nccc(NCc3cccs3)n2)c1`, the Potency in test [1] is more than 11.4 µM; in test [14], more than 46 µM; in test [4] it was more than 46 µM; in [8], 28.2 µM (active); in [9], 35.5 µM (active). The activity change, negative = inhibition in [13] is 14.7%. Also, the activity, negative = inhibition in test [3] is -12.9%. Also, the Potency result in test [5], in test [15], in test [10] and in test [11] was “inactive” throughout. Moreover, the result in test [12] was inactive.

For `Cc1ccccc1-c1ccc2ncnc(NCc3cccnc3)c2c1`, the activity change, negative = inhibition in test [16] is -2.6%; in test [13] it was 2.06%. Further, the Potency is 251 nM (active) in [2]; more than 46 µM in [14]; more than 46 µM in test [4]; 794 nM (active) in [17]; 1.58 µM (active) in test [6]; 2 µM (active) in test [18]. Besides, the Potency in test [19] was 1.58 µM (active); in test [8], 14.1 µM (active); in test [9], 11.2 µM (active); in test [10], 11.2 µM (active). The activity, negative = inhibition in test [3] was -11%. In addition, the Potency result in test [5], in [15], in test [7] and in test [11] was “inactive” throughout. The outcome in test [12] was inactive.

With `CN(C)c1ncc2nc(-c3cccc(C#N)c3)c(=O)n(C)c2n1`, the Potency in [1] was more than 11.4 µM; in test [14], more than 9.22 µM; in [4] it was more than 46 µM. Further, the activity change, negative = inhibition in [13] is 5.54%. Besides, in test [3], the activity, negative = inhibition was -1.63%. Besides, the Potency entry in [5], in test [15], in [8], in test [9], in [10] and in test [11] was “inactive” throughout. The result in test [12] was inactive.

Regarding `CN1CCN(c2ncc3nc(-c4cccs4)c(=O)n(Cc4ccc(F)cc4)c3n2)CC1`, the values for the Potency in test [1], in test [14] and in test [4] were more than 11.4 µM, more than 9.22 µM and more than 46 µM, respectively. Further, the Potency entry in [15], in [8], in [9], in [10] and in test [11] was “inactive” throughout. The result in test [12] was inactive.

With `Clc1ccccc1-c1nccc(NCc2ccccc2)n1`, the activity change, negative = inhibition is 12.5% in [16] and 10.7% in [13]. Further, the Potency was 3160 nM (active) in test [2], more than 46 µM in [14], more than 46 µM in [4] and 28.2 µM (active) in test [11]. Also, in [3], the activity, negative = inhibition was -6.25%. Also, the Potency result in test [5], in test [8], in [9] and in [10] was “inactive” in each case. Also, the result in test [12] was inactive.
